# TEAD-YAP inh: TEAD-YAP interaction inhibition. inhibition, % at 9.12 µM. HEK-TIYL cells, TEAD-Gal4/YAP UAS-luciferase luminescence. 1.4% of 640,000 active; in the data active = inhibition above about 32%;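 note: 0% = median of test compound wells and 100% = reference inhibitor wells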
# MITF primary: inhibitors of human MITF; O75030; AlphaScreen MITF homodimerization, bead proximity signal; inhibition, % at 2.6 µM; 0.91% of 650,000 active; AID 1259374; in the data active = inhibition above about 50%;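 note: 0% = vehicle wells with protein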
# FBW7 activator: human FBW7 E3 ligase activation, primary screen; AID 1259310; Q969H0; normalized activity (activation), % at 26.1 µM; AlphaScreen FBW7–phospho-cyclin E peptide binding, activator screen; 0.13% of 650,000 active; in the data active = normalized activity above about 1.9%;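 note: purified mutant Fbw7 with reduced substrate affinity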
# GPR151 activ: activates the human receptor GPR151. Q8TDV0. PathHunter beta-arrestin GPR151 cells, luminescence. activation, % at 11.2 µM. 1% of 650,000 active; in the data active = activation above about 4.9%;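 note: 0% = median of compound wells and 100% = cells with positive control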
# GPR151 conf act: human GPR151 activation, confirmation screen; shares compounds with GPR151 activ; GPR151 PathHunter beta-arrestin cells, luminescence, 90 min; % of EA-reagent control over plate median; activation, % at 11.2 µM; 6,700 tested, under 10 active; AID 1508609;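 active = mean percent activation across replicates above the confirmation screen cutoff of 4.91%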
# GPR119 ag: counter-screen for GPR151 activators: effect on human GPR119. shares compounds with GPR151 activ. GPR119 PathHunter beta-arrestin cells, luminescence, 90 min; 0 = compound-well median, 100 = enzyme-acceptor control. activation, % at 11.2 µM. 0.3% of 6,700 active. AID 1508611;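 active = mean percent activation in the counterscreen above 29.09%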;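 note: counterscreen on off-target GPR119 to flag nonselective hits from the GPR151 activator screen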
# Target sequence (Q8TDV5 whole entry, looked up): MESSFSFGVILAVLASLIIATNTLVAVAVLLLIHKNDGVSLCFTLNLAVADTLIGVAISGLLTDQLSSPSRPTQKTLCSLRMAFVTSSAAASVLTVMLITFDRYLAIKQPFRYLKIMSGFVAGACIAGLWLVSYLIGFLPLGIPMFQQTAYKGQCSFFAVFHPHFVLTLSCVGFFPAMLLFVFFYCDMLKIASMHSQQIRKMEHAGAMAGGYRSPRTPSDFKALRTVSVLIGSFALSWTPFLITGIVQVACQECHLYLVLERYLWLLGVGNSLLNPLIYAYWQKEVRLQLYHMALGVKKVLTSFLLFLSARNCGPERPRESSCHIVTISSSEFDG
# An asterisk follows results filed as active; . = no result given. This is a sample that favours compounds with a hit; in the whole collection about 3.5% have one here.
SMILES,TEAD-YAP inh,MITF primary,FBW7 activator,GPR151 activ,GPR151 conf act,GPR119 ag
CS(=O)(=O)N(CC(=O)Nc1ccc(Cl)c(Cl)c1)c1ccccc1F,12,0,0,3,.,.
CCC(CC)NC(=O)c1cc([N+](=O)[O-])ccc1N1CCOCC1,9,3,0,1,.,.
Cc1cccc(NC(=O)NCc2noc3ccccc23)n1,1,-7,0,5.6*,0,-2
Cc1cccc(CN2CCN(Cc3nc(-c4ccc(F)cc4)cs3)CC2CCO)n1 (stereo not drawn),1,-9,0,10*,1,5
Cc1ccc(-c2cn3nc(N4CCC(C(=O)N(C)Cc5ccccc5)CC4)sc3n2)cc1,-1,2,0,0,.,.
C=CCn1c(SCc2ccc(OC)c([N+](=O)[O-])c2)nnc1-c1cccc(Br)c1,-8,-18,0,5.0*,0,-4
CCOC(=O)C1CCN(c2c(NCCN3CCOCC3)c(=O)c2=O)CC1,1,10,0,6.3*,-1,-18
COc1cc(NC(=O)c2cccc(-n3cc(NC(=O)N[C@@H](C)c4ccccc4)cn3)c2)ccc1N1CCOCC1,3,10,0,5.7*,0,-4
CC(=O)Nc1ccc(NC(=O)c2cnc(-c3csc4ccccc34)s2)cc1,-4,-3,0,-3,.,.
COc1ccc(C(C)n2c(C)c3c(C)nnc(C)c3c2C)cc1 (stereo not drawn),-13,-10,1,11*,0,-1
O=Cc1ccc(OCC(=O)Nc2ccc(F)cc2)c(Br)c1,-9,6,0,-1,.,.
COc1ccc(/C=N/n2cnnc2)cc1COc1ccccc1F,12,11,0,0,.,.
CC(C)CCn1c(=O)c2cccnc2n(Cc2cccc(F)c2)c1=O,-8,-8,0,12*,-1,-4
CN1CCN(/N=C/C2=C(O)CC(C)(C)CC2=O)CC1,-1,23,1,8.4*,0,4
COc1ccc(/C=N/Nc2nnc(C)c(=O)[nH]2)cc1,-5,-11,0,-1,.,.
COc1ccc(NC(=O)CCCCCn2c(SCC(=O)NCC3CCCO3)nc3ccsc3c2=O)cc1 (stereo not drawn),7,16,0,0,.,.
O=C(O)c1ccc2c(c1)[C@@H]1C=CC[C@@H]1[C@H](c1ccncc1)N2,-1,4,-1,2,.,.
O=c1[nH]c2cccnc2[nH]c1=O,7,20,0,10*,0,-1
Cc1cc(=O)oc2c(C)c(OCC(=O)N(C)C)ccc12,-7,3,1,18*,0,-3
CN(C)CCn1c(C2COc3ccccc3C2)nc2cc(F)c(-c3cn[nH]c3)cc21 (stereo not drawn),3,1,0,0,.,.
O=[N+]([O-])c1cccc(Cl)c1CSc1nnnn1-c1cccc2ccccc12,4,14,0,0,.,.
COc1cc(/C=C/c2[nH]c(=O)[nH]c(=O)c2[N+](=O)[O-])cc(OC)c1OC,-3,10,0,7.7*,-1,-4
Cc1cccnc1NC(=S)NC(=O)c1cccc(Cl)c1,-77,3,0,5.0*,1,15
CCCNc1nc(Nc2cc(OC)c(OC)c(OC)c2)nc2c1ncn2CCN1CCCC1=O,9,12,0,2,.,.
CC(=O)Nc1cc(C(=O)O)cc(N)c1Cl,0,16,0,5.5*,-1,-2
SMILES,TEAD-YAP inh,MITF primary,FBW7 activator,GPR151 activ,GPR151 conf act,GPR119 ag
O=c1cc(Nc2ccc3c(c2)OCCO3)[nH]c(=O)n1-c1ccc(Cl)cc1,-5,-3,0,0,.,.
O=c1[nH]c2ccc(S(=O)(=O)N3CCN(c4ccccn4)CC3)cc2s1,-13,-5,0,5.1*,0,6
O=C(Nc1nc2n(n1)C(c1ccc(F)cc1)CC(c1ccccc1)N2)c1cccnc1 (stereo not drawn),13,3,0,5.7*,0,4
CCCCNc1ccccc1C(=O)OCC(=O)/C(C#N)=C(\C)N,-4,8,0,-1,.,.
CN(C)c1ncn(Cc2c(Cl)cccc2Cl)c2ncnc1-2,6,-1,0,2,.,.
O=c1oc(-c2ccco2)nc2sc3c(c12)CCCC3,2,2,0,-2,.,.
CCOc1ccccc1OCCCCN1CCNCC1,-2,34,0,-2,.,.
O=[N+]([O-])c1ccc(Cl)cc1NCCOCC(F)(F)F,7,10,0,5.2*,0,-1
COc1ccc2c(c1)C(=NO)c1cc(OC)ccc1-2,-17,12,0,0,.,.
CCn1nnnc1SCC(=O)N1CCN(C(=O)c2ccco2)CC1,-9,2,0,5.0*,-1,-9
Cc1cccc(Nc2ncc(F)c(Nc3cccc(C)c3)n2)c1,4,6,0,3,.,.
O=C(CN1CCC(O)CC1)N1c2ccccc2Sc2ccc(C(F)(F)F)cc21,-16,-3,0,8.4*,-1,-8
CCS(=O)(=O)N1CCN(Cc2ccccc2[N+](=O)[O-])CC1,2,-1,0,0,.,.
O=C(C(=O)N1CCc2ccccc21)c1c[nH]c2ccccc12,-21,-1,0,-1,.,.
N#Cc1cc([N+](=O)[O-])ccc1NC(=O)COC(=O)CC1CCCC1,1,-1,0,5.0*,-1,-5
COc1ccc(C(=O)Oc2ccc(/C=N/NC(=O)c3ccccc3O)cc2[N+](=O)[O-])cc1,-14,12,0,-4,.,.
CCOc1ccccc1CNCCNC(=O)c1nonc1N,7,7,0,6.3*,0,-6
O=C(CC1C(=O)NCCN1CC(c1ccccc1)c1ccccc1)NC1CCC(O)CC1 (stereo not drawn),2,12,0,5.3*,-1,-7
Cc1noc(C)c1COC(=O)Cc1coc2cc3c(cc12)CCC3,2,-9,0,3,.,.
O=C(Cc1cccc2ccccc12)Nc1nnc(-c2ccc(Cl)s2)o1,-3,-6,0,5.1*,1,8
O=C(Nc1ccccc1)c1ccc(Cl)c(S(=O)(=O)NCc2ccccc2)c1,13,-2,0,8.2*,-1,-13
O=C(CN1CCOCC1)Nc1sc2c(c1C(=O)c1ccccc1)CCCC2,7,-8,0,0,.,.
O=C1CC(=O)Nc2cc(S(=O)(=O)N3CCn4c3nc3ccccc34)ccc2N1,-6,8,0,5.9*,0,10
O=C(NC1CCCCC1)[C@H]1C=CCN1C(=O)C1CC1,1,-26,0,7.4*,0,1
COC(=O)c1ccc(-n2nnnc2SCC(=O)N2CCOCC2)cc1,-5,3,0,4.9*,1,21

# Screens as filed in PubChem.
